# Assay results reported in PubChem BioAssay (EPA / NIEHS).
# Calls of active or inactive are those of the source. How the source made its calls: active means hit-call score of the fitted dose curve at least 0.9, where 1 is the maximum; inactive means score below 0.9.
# Assay: BSK_3C_TissueFactor: BioMAP Diversity Plus: 3C Assay for Tissue Factor Biomarker Activity (AID 2282997)
# Details: BioMAP 3C HUVEC, tissue factor biomarker readout; actives raise or lower the signal
# Method: BSK_3C is a cell-based, multiplexed-readout assay that uses umbilical vein endothelium, a human vascular primary cell, with measurements taken at 24 hours after chemical dosing in a 96-well plate.BSK_3C_TissueFactor is an assay component measured in the BSK_3C assay. It measures Tissue Factor antibody related to regulation of gene expression using ELISA technology.Data from the assay component BSK_3C_TissueFactor was analyzed into 1 assay endpoint. This assay endpoint, BSK_3C_TissueFactor, was analyzed with bidirectional fitting relative to DMSO as the negative control and baseline of activity. Using a type of binding reporter, gain or loss-of-signal activity can be used to understand changes in the signaling as they relate to the gene F3. Furthermore, this assay endpoint can be referred to as a primary readout, because this assay has produced multiple assay endpoints where this one serves a signaling function. To generalize the intended target to other relatable targets, this assay endpoint is annotated to the cytokine intended target family, where the subfamily is coagulation factor.
# The levels of cell surface (or secreted, indicated by the prefix "s") biomarker endpoints were measured by ELISA. Overt cytotoxicity to cells in confluent adherent cultures (all systems other than the BT system) was assessed by measuring total protein levels using sulforhodamine B (SRB) staining in parallel cultures at the time of biomarker measurements, indicated as SRB endpoints. For proliferation assays for adherent cell types, individual cell types are cultured at sub-confluence and relative cell numbers quantified by SRB staining at time points optimized for each system (48 h: 3C and CASM3C systems; 72 h: BT and HDF3CGF systems; 96 h: SAg system). SRB was performed by staining cells with 0.1% SRB after fixation with 10% TCA and reading wells at 560 nm.Viability and proliferation of PBMC (T cells) was quantified by Alamar Blue reduction for the SAg and BT systems. For PBMC viability (referred to as PBMC Cytotoxicity within the assay endpoint names), cells were plated (75,000/well in a 96-well plate) and then chemical samples added for 1 h before addition of activators, SEB and TSST-1 (20 ng/mL final concentration each). Cells were incubated for 90 h. Then, Alamar Blue (20 uL/well) (Invitrogen, Cat DAL1100) was added for 6 h, and the plates were read with a fluorescence microplate reader at 546/580 nm (excitation/emission). For PBMC proliferation, cells were plated and activated as above but incubated for only 16 h prior to addition of Alamar Blue. Plates were read after 6 h.
Compound,AC50,outcome
O=S1OCC2C(CO1)C1(Cl)C(Cl)=C(Cl)C2(Cl)C1(Cl)Cl (stereo not given),29 µM (active),–
CC(C)OC(=O)Nc1cccc(Cl)c1,–,inactive
CCOc1nc(NC)nc(NC(=O)NS(=O)(=O)c2ccccc2C(=O)OC)n1,–,inactive
CCOCN(C(=O)CCl)c1c(C)cccc1CC,–,inactive
CC(C)(C)C(O)/C(=C\c1ccc(Cl)cc1Cl)n1cncn1 (stereo not given),36.7 µM (active),–
C#CCN1C(=O)COc2cc(F)c(N3C(=O)C4=C(CCCC4)C3=O)cc21,–,inactive
O=C1c2ccccc2C(=O)N1SC(Cl)(Cl)Cl,–,inactive
O=C(O)C(F)(F)C(F)(F)C(F)(F)C(F)(F)C(F)(F)C(F)(F)C(F)(F)F,–,inactive
O=C(Nc1ccccc1)Nc1cnns1,–,inactive
O=[N+]([O-])/N=C1\NCCN1Cc1ccc(Cl)nc1,–,inactive
CNC(=O)Oc1ccccc1OC(C)C,–,inactive
COP(=S)(OC)Oc1ccc(SC)c(C)c1,–,inactive
ClC1C(Cl)C(Cl)C(Cl)C(Cl)C1Cl (stereo not given),–,inactive
CCCN(CCC)c1c([N+](=O)[O-])cc(C(F)(F)F)cc1[N+](=O)[O-],–,inactive
CNC(=O)Oc1cccc(N=CN(C)C)c1,–,inactive
O=C(O)CCCOc1ccc(Cl)cc1Cl,–,inactive
O=S(=O)(O)C(F)(F)C(F)(F)C(F)(F)C(F)(F)C(F)(F)C(F)(F)C(F)(F)C(F)(F)F,–,inactive
COc1nn(CSP(=S)(OC)OC)c(=O)s1,–,inactive
Oc1cc(Cl)ccc1Oc1ccc(Cl)cc1Cl,13.8 µM (active) [middle of 4 runs],–
CCS(=O)(=O)c1cccnc1S(=O)(=O)NC(=O)Nc1nc(OC)cc(OC)n1,–,inactive

Compound,AC50,outcome
CNC(=O)CSP(=S)(OC)OC,–,inactive
COP(=S)(OC)Oc1ccc([N+](=O)[O-])cc1,–,inactive
CCC(C)(NC(=O)c1cc(Cl)c(C)c(Cl)c1)C(=O)CCl (stereo not given),5.41 µM (active),–
O=C(O)COc1ccc(Cl)cc1Cl,–,inactive
CCN(CC)C(=O)SCc1ccc(Cl)cc1,–,inactive
CC[C@H](C)[C@H]1O[C@]2(C=C[C@@H]1C)C[C@@H]1C[C@@H](C/C=C(\C)[C@@H](O[C@H]3C[C@H](OC)[C@@H](O[C@H]4C[C@H](OC)[C@@H](O)[C@H](C)O4)[C@H](C)O3)[C@@H](C)/C=C/C=C3\CO[C@@H]4[C@H](O)C(C)=C[C@@H](C(=O)O1)[C@]34O)O2 (tested in a mixture with another compound),12 µM (active),–
CCC(C)Nc1c([N+](=O)[O-])cc(C(C)(C)C)cc1[N+](=O)[O-] (stereo not given),–,inactive
Cc1[nH]c(=O)n(C(C)(C)C)c(=O)c1Cl,–,inactive
COC(=O)c1ccccc1S(=O)(=O)NC(=O)N(C)c1nc(C)nc(OC)n1,–,inactive
Cc1cc(C)nc(NC(=O)NS(=O)(=O)c2ccccc2C(=O)OC2COC2)n1,–,inactive
CC(C)N(C(=O)COc1nnc(C(F)(F)F)s1)c1ccc(F)cc1,–,inactive
Oc1ccc(Cl)cc1Cc1ccccc1,32.4 µM (active) [middle of 7 runs],–
CC1(c2ccc(Oc3ccccc3)cc2)OC(=O)N(Nc2ccccc2)C1=O (stereo not given),29.5 µM (active),–
COP(=O)(OC)OC=C(Cl)Cl,–,inactive
CC(C)(C)C(O)C(Oc1ccc(Cl)cc1)n1cncn1 (stereo not given),–,inactive
CCc1ccc(C(=O)NN(C(=O)c2cc(C)cc(C)c2)C(C)(C)C)cc1,–,inactive
OCCOc1ccccc1,–,inactive
CC1(C)C(C=C(Cl)Cl)C1C(=O)OC(C#N)c1ccc(F)c(Oc2ccccc2)c1 (stereo not given),–,inactive
CN1CSC(=S)N(C)C1,–,inactive
CNC(=O)/C=C(\C)OP(=O)(OC)OC,–,inactive
